Assay results taken from PubChem BioAssay (NCI).
This is part of a sample that, as a whole, favours compounds with a hit. Of some 83,000 tested, about 20% had one in any assay.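 Note: values are percent growth. 100 is the growth of untreated cells, values between 100 and 0 indicate rising inhibition; between -100 and 0 indicates cell death.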 Values without a mark were called inactive. Calls of active or inactive are those of the source. The calls were made as follows: active = growth percent below 10; inactive = the rest.

System: HL-60(TB) leukemia
Assay: NCI-60 one-dose screen, 48 h (100 = growth as untreated, 0 = no growth, -100 = all killed)
Conditions: 10 µM unless noted

| Compound | growth |
| --- | --- |
| Cc1c2ccncc2c(C)c2c1c1ccccc1n2CCCCCC(=O)O | 104% |
| CCOC(=O)/C(=C\c1ccccc1Cl)P(=O)(OCC)OCC | 10.8% |
| Cc1cc(Nc2nc(N3CCOCC3)nc3ccccc23)n[nH]1 | 63.1% |
| N=C(N)c1ccc(-c2ccc(-c3ccccc3)s2)nc1 | 16.6% |
| O=C(N/N=C\c1cccc([N+](=O)[O-])c1)N/N=C/c1cccc([N+](=O)[O-])c1 | 107% |
| Cc1ccc2c(c1)C(=O)/C(=C/c1cccc(OCC(=O)c3ccc(Cl)cc3)c1)CS2 | 43.1% |
| CC1COCC(C)N1C1=C(Cl)C(=O)c2ccccc2C1=O (centres undefined) | -19.5% (active) |
| [N-]=[N+]=Nc1ncc(-c2ccc(C(F)(F)F)cc2)c(NC2CCCCCC2)n1 | -14.7% [100 µM] (active) |
| CC(=O)OC[C@]12CC[C@@H](C(=O)CBr)[C@@H]1[C@H]1CC[C@@H]3[C@@]4(C)CC[C@H](OC(C)=O)C(C)(C)[C@@H]4CC[C@@]3(C)[C@]1(C)CC2 | 63.8% |
| CCCCCCN1C(=O)/C(=c2\sc3n(c2=O)C2C(NN=3)N(CC)C(=O)N2CC)c2ccccc21 (centres undefined) | 42.2% |
| CCOC(=O)C1CSC(C)(C(=O)OCC)N1 (centres undefined) | 83.8% |
| CCN(CC)CCCCCNc1cc(OC(=O)c2ccc(Cl)cc2)cc2cccnc12 | 6.96% (active) |
| CCCCc1ccc(C(O)(CCN2CC3CCC(CC3)C2)c2ccccc2)cc1 (centres undefined) | 84.5% |
| Cc1ccc2c(C)c3c(ccc4ccccc43)c[n+]2c1 | 94.4% |
| CN1CCN(Cc2ccc(NC(=O)c3cncc(C#Cc4cnc(N)c5cccnc45)c3)cc2C(F)(F)F)CC1 | -13.9% (active) |
| CC(C)CSc1nc(N)nc2c1ncn2C1OC(CO)C(O)C1O (centres undefined) | 113% |
| COc1ccc2cc(-c3ccnc4c(N=Nc5ccc(Cl)cc5)c(N)nn34)ccc2c1 | 98.8% |
| CCn1cc(C(=O)N/N=C/c2cccc(F)c2)c(=O)c2cc(F)c(N3CCNC(C)C3)c(F)c21 (centres undefined) | 65.5% |
| CCN1C2=C(SC(=S)C1=C1SC(C(=O)OC)=C(C(=O)OC)S1)SC(=Nc1ccc(OC)cc1)C2=O | 26% |
| C=CC(=O)Nc1cc(Nc2nccc(-c3cn(C)c4ccccc34)n2)c(OC)cc1N(C)CCN(C)C | -65.8% (active) |
| Cc1cc2nc(-c3ccccc3)c(-c3ccccc3)nc2cc1C | 48.3% |
| CSc1nn2c(-c3cc4cc(Br)ccc4oc3=O)ccnc2c1C#N | 102% |
| CCCCCCCCCCCCCCCCN=C(CC(=O)O)C(=O)O | 72.6% |
| CCCc1cc2c(cc1CN(Cc1cc3c(cc1CCC)OCO3)C(=N)OCC)OCO2 | 105% |
